For some assays here: Entries with a potency or affinity are not part of this list.
Legend:
Design in all cases: scale not given: direction of the effect not stated beside the values
[1] = biological target: Protein translocase subunit SecA (Escherichia coli (strain K12)) (UniProt P10408); assay: Assay to Identify E. coli SecA ATPase Inhibitors; format: functional; details: 30 µM
[2] = biological target: T1, Ubiquitin-activating enzyme e1, putative (Leishmania donovani (strain BPK282A1)) (UniProt E9BSI1); assay: Leishmania donovani Ubiquitin Activating Enzyme (LdE1); format: functional; details: 30 µM
T1 sequence (whole entry): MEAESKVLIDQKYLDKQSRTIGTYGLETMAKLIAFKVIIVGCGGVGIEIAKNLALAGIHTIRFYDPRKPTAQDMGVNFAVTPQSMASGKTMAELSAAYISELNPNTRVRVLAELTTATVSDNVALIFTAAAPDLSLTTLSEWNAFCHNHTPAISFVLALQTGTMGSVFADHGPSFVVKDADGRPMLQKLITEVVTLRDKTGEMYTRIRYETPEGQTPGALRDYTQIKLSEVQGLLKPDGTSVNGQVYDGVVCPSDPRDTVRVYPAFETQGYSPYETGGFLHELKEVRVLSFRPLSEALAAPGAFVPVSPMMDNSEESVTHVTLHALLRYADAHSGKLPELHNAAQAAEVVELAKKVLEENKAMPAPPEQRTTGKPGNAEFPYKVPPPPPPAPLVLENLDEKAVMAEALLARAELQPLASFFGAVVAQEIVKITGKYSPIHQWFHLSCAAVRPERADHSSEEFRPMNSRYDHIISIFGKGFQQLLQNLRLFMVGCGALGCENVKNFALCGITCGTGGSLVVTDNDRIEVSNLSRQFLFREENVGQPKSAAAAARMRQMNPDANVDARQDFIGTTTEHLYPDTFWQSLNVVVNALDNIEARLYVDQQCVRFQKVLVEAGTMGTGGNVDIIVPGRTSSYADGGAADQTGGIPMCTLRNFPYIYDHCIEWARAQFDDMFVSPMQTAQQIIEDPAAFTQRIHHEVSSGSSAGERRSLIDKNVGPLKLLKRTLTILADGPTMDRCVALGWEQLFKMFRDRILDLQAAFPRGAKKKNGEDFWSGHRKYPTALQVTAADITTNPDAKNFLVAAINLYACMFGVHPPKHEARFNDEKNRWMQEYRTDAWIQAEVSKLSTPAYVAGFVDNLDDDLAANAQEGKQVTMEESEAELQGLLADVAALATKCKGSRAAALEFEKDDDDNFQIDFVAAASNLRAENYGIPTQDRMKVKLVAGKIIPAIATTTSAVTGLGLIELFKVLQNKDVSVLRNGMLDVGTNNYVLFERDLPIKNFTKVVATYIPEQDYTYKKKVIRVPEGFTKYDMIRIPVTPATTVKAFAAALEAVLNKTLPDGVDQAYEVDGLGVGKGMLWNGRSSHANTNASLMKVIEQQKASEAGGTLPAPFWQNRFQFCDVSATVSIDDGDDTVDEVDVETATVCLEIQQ

[3] = biological target: AMP-activated protein kinase, AMPK (Homo sapiens) (UniProt P54646+O43741+P54619+Q9UGJ0+Q9Y478+Q13131+Q9UGI9); assay: AMP-dependent Kinase enzyme assay. An in vitro enzyme assay that detects ADP turnover that is directly proportional to AMPK activity. This uses naive AMPK that is activated during the assay with MK-8722; format: functional; details: 30 µM
[4] = biological target: Sialic acid-binding Ig-like lectin 9 (Homo sapiens) (UniProt Q9Y336); assay: Hs-Siglec9 ALPHAscreen SOP 20170721; details: 10 µM
Sequence of Sialic acid-binding Ig-like lectin 9 (Homo sapiens) (Q9Y336 whole entry): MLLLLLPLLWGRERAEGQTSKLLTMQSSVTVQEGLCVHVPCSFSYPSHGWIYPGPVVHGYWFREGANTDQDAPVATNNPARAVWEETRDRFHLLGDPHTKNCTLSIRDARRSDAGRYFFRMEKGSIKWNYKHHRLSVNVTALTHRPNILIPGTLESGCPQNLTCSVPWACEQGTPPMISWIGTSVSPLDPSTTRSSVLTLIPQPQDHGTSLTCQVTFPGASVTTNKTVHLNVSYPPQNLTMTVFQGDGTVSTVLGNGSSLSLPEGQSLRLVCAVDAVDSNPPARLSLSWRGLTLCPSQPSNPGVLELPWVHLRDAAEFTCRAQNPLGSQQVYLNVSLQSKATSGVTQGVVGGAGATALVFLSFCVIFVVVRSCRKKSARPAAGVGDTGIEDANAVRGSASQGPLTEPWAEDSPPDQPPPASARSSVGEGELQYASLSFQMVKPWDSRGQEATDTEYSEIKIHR

Trypanosoma cruzi = assay: Trypanosoma cruzi phosphomannomutase and mannose-1-phosphate guanylyltransferase assay; format: functional; details: 10 µM
[5] = biological target: T2, Arginase-2, mitochondrial (Homo sapiens) (UniProt P78540); assay: in vitro enzyme assay to detect the production of urea directly proportional to the activity of Arginase II; format: functional; details: 33.3 µM; also: in the data most compounds retested in dose-response had high values
T2 sequence (whole entry): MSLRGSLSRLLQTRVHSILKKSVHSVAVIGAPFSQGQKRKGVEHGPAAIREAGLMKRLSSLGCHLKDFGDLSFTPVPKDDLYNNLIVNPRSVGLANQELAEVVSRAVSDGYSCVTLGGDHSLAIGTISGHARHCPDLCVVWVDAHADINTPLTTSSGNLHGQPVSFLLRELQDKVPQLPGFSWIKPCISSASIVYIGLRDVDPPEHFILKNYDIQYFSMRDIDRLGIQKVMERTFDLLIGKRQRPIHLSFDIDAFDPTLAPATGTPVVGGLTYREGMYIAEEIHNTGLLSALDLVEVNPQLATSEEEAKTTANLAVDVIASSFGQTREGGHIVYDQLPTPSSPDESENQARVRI

[6] = biological target: T3, Proteasome subunit beta (Trypanosoma cruzi) (UniProt O96673); assay: Trypanosoma cruzi proteasome chymotrypsin-like activity (TcProtChymo) assay.; also: in the data most compounds retested in dose-response had high values; format: functional; details: 9.37 µM
T3 sequence (whole entry): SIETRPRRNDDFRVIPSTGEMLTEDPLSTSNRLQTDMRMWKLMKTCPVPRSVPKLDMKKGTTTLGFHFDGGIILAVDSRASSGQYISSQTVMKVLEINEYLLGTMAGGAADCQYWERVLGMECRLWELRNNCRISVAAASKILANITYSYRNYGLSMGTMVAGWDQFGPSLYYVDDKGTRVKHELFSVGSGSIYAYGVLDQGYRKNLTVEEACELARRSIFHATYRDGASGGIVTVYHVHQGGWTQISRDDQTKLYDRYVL

Homo sapiens = species on record: Homo sapiens; assay: To identify inhibition of the IFN signalling (Jak-Stat) pathway via expression of an eGFP reporter gene under the control of an IFN-stimulated response element (ISRE) containing MxA promoter.; format: functional; details: 30 µM
[7] = biological target: T4, Tyrosyl-tRNA synthetase, putative (Trypanosoma cruzi (strain CL Brener)) (UniProt Q4DSP6); assay: Trypanosoma cruzi tyrosyl tRNA synthetase (TcYRS) _High Tyrosine SOP; format: functional; details: 30 µM; also: in the data most compounds retested in dose-response had high values
T4 sequence (whole entry): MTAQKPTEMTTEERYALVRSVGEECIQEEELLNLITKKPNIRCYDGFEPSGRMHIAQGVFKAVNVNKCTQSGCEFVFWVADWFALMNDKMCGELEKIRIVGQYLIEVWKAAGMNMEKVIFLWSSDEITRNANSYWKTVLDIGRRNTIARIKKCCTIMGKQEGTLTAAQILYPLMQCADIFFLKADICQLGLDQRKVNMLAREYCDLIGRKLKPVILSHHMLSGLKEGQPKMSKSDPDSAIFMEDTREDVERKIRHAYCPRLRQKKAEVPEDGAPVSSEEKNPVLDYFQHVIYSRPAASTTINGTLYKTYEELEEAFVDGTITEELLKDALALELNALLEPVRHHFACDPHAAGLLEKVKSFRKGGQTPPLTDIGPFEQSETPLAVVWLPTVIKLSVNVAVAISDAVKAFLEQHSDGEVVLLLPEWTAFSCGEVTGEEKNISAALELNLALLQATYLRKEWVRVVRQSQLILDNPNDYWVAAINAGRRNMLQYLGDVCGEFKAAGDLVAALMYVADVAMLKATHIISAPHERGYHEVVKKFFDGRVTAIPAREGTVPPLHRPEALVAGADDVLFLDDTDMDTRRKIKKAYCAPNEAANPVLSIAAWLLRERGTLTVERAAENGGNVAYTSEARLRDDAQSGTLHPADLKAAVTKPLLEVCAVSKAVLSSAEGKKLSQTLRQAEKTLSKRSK

[8] = biological target: T4, Tyrosyl-tRNA synthetase, putative (Trypanosoma cruzi (strain CL Brener)); assay: Trypanosoma cruzi tyrosyl tRNA synthetase (TcYRS) SOP; format: functional; details: 30 µM
[9] = biological target: Chromo domain-containing protein 1 (Saccharomyces cerevisiae (strain ATCC 204508 / S288c) (Baker's yeast)) (UniProt P32657); assay: ScCHD-1 Enzyme Inhibition Assay; format: functional; details: 30 µM; also: in the data most compounds retested in dose-response had high values
Sequence of Chromo domain-containing protein 1 (Saccharomyces cerevisiae (strain ATCC 204508 / S288c) (Baker's yeast)) (P32657 whole entry, the tested form may be a part): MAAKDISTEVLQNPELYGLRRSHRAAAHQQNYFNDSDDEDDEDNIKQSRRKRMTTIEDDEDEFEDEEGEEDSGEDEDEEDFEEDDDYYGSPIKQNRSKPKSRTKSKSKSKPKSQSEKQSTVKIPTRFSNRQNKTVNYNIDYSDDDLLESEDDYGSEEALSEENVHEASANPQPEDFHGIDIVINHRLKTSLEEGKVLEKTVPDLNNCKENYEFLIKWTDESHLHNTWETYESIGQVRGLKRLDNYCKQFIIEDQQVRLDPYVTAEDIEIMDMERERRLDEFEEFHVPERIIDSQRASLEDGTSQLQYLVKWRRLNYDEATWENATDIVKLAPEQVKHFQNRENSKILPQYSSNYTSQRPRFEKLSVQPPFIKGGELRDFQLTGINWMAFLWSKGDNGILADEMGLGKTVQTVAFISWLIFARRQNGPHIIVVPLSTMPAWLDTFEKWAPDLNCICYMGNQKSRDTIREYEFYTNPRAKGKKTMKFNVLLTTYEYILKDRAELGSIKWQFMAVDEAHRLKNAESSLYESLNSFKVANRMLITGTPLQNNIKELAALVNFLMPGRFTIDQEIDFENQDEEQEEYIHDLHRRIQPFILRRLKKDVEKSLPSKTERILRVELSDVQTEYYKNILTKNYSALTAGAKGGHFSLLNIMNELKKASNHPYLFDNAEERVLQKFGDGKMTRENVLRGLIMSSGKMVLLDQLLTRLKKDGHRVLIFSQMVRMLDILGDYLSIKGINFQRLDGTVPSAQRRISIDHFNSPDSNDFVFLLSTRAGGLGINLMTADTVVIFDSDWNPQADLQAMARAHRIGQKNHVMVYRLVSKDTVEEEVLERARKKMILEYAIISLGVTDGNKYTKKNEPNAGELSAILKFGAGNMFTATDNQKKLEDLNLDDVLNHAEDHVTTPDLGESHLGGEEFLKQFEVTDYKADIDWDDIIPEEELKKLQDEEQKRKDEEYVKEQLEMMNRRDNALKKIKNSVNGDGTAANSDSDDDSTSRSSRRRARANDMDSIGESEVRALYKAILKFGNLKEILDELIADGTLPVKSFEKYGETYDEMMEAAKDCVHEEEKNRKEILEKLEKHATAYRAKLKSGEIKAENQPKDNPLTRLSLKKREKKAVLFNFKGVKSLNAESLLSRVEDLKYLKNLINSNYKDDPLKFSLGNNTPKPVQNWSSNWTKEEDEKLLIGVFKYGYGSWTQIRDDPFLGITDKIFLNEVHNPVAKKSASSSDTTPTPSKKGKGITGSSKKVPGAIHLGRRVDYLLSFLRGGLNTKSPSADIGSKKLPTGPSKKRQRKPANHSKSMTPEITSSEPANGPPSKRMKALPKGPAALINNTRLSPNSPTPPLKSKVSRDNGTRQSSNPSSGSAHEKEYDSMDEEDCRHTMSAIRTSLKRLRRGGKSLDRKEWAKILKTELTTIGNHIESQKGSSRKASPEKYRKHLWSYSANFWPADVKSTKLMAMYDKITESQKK

Sequence of Protein translocase subunit SecA (Escherichia coli (strain K12)) (P10408 whole entry): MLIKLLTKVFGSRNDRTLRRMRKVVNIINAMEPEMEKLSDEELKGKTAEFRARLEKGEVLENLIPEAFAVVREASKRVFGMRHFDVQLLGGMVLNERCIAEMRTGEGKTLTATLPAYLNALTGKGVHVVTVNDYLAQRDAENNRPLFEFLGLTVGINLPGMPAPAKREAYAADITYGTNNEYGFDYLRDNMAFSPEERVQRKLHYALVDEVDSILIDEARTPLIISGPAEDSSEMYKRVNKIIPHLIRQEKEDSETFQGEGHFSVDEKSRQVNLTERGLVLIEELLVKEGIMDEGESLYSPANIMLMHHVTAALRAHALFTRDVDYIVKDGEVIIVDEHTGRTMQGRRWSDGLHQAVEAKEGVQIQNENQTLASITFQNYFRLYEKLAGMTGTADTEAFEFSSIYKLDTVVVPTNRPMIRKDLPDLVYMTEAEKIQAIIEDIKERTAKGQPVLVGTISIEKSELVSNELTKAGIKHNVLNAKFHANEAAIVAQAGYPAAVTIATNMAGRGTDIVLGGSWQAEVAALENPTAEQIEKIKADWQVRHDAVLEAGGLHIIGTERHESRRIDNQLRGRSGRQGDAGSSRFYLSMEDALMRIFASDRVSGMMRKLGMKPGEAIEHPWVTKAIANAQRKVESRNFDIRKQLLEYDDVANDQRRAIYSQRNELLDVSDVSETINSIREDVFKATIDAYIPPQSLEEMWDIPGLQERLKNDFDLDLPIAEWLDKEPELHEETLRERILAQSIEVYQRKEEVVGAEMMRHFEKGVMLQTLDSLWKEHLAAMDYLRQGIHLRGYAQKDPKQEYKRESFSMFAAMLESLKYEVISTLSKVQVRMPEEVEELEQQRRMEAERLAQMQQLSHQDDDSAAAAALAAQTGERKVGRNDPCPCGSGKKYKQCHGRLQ

SMILES	Percent Effect [1] [%]	Percent Effect [2] [%]	Percent Effect [3] [%]	Percent Effect [4] [%]	Percent Effect (Trypanosoma cruzi) [%]	Percent Effect [5] [%]	Percent Effect [6] [%]	Percent Effect (Homo sapiens) [%]	Percent Effect [7] [%]	Percent Effect [8] [%]	Percent Effect [9] [%]
O=C(NCCO)C1(Cc2cc(-c3ccc(F)cc3F)no2)CCOCC1	-2.99	12.2	14.6	-1.56	0.988	1.16	15.8	23.3	0	6.49	-16.7
Cc1ccc2cc(CNCCCN3CCOCC3)c(=O)[nH]c2c1	-3.73	4.05	11.3	5.46	0.395	-0.696	6.08	12	5.38	9.09	-7.66
Cn1cc(CN2CCCn3cnc(CN4CCCC4=O)c3C2)cn1	-2.78	-2.67	4.3	32.8	-1.74	-23.5	3.76	-13.1	1.04	2.5	-4.19
COc1cccc(C(=O)N2CCCCC2CNC(N)=O)c1 (configuration not stated)	-9.94	5.26	4.5	4.83	-4.58	-3.6	0.0846	1.79	3.45	6.17	0.323
CCc1nc(CC(=O)N2CCN(c3cnccn3)CC2)cs1	-4.23	16.5	1.43	5.88	1.95	1.94	0.343	11.8	1.04	17.7	-26.3
Cn1nnc2c1CCN(Cc1nccs1)C2COCc1ccccc1 (configuration not stated)	-2.95	2.67	-19.8	5.81	1.77	5.83	-8.9	-0.293	7.45	8.97	-0.607
CNC(=O)C1(CCCc2ccncc2)CCCN1 (configuration not stated)	-0.846	12.2	14.6	0.634	-2.96	-2.09	12.3	1.56	7.53	22.1	-10.5
CN(CCCc1cnn(C)c1)C(=O)C1CCOC1 (configuration not stated)	-4.14	2.74	3.21	1.94	-6.46	-1.36	13.1	10.7	3.23	2.5	-1.18
O=C(NCC(O)c1cccs1)c1cccc(Cl)c1 (configuration not stated)	-0.149	13.7	3.83	0.22	3.72	7.27	25.6	13.3	6.45	17.5	-6.71
CN(C)C(=O)N1CCc2c(CNc3ncccn3)cncc2C1	-2.85	0	-1	7.13	1.35	-23.8	1.88	-4.02	6.25	7.5	-2.6
CC(O)CN1CCN(C(=O)CN(C)c2ccc(Cl)cn2)CC1 (configuration not stated)	-0.0278	-2.7	-4.09	7.01	-1.93	-2.38	14.8	14.1	4.76	7.32	-3.67
Cc1[nH]ncc1CCCNC(=O)Nc1ccc(C#N)cc1	-1.53	5.41	8.53	1.92	3.28	2.38	7.41	15.2	7.94	9.76	-1.92
CC(C)c1nc(CN2CCN(CC3CCCO3)CC2)cs1 (configuration not stated)	1.19	10.4	-7.85	-14	-1.47	6.95	14.8	17.1	4.76	9.41	-15.6
CC(=O)c1ccc(N2CCCC(CO)(CCOc3ccccc3)C2)nc1 (configuration not stated)	-1.73	10.4	4.96	15.7	6.39	-22.1	19.5	65.7	5.38	16.1	-2.3
CC(=O)NCCc1ccc(C(=O)N2CCCC2c2cnn(C)c2)cc1 (configuration not stated)	-1.4	21.1	-6.64	-8.62	2.89	-3.6	11.9	1.72	4.43	16.1	-8.59
O=C(NCCNc1ncccn1)C1CCN(CC(F)(F)F)CC1	-4.28	18.9	5.29	1.52	-6.51	0.802	18.9	20.5	7.39	11.1	-4.74
CN(C)C(=O)C1CN(Cc2ccccc2)CCN(S(C)(=O)=O)C1 (configuration not stated)	-5.51	17.6	8.68	7.06	4.35	-3.02	3.12	11.2	2.15	9.09	-19.2
COC(=O)C1CCN(C(=O)CN2CCN(c3cccc(C)c3)CC2)CC1	-1.93	2.74	1.05	3.16	-7.54	-1.6	8.65	0.408	5.21	16.1	-1.41
CCN1Cc2c(C(=O)NCC3CC3)ncn2-c2ccccc2S1(=O)=O	3.87	-5.48	-3.01	4.85	3.37	-0.399	16	-1.54	0	18.5	-2.17
CNc1cc(C2CCCN2Cc2ccccc2OCC(=O)O)ccn1 (configuration not stated)	-3.95	1.35	11.6	2.57	-3.16	0.232	2.34	4.49	5.38	9.09	-8.55
COc1ccc(C2=CCN(C(=O)CN(C)CC(N)=O)CC2)cc1	-1.62	5.06	0.216	-0.305	-19.4	6.46	9.42	16.9	3.45	8.86	-6.22
O=C1N(Cc2ccc(F)c(F)c2)CCCC12CCN(C1CCSCC1)C2 (configuration not stated)	-4.12	-8	-4.64	30.2	9.25	23.4	9.77	3.27	15.8	25.9	0.965

From ChEMBL document CHEMBL3988442, “University of Dundee, Small-Polar-MMV Screening Library” (2021)
